Our source for the binding signal values is PMC4081100, “A DNA-binding-site landscape and regulatory network analysis for NAC transcription factors in Arabidopsis thaliana”.

What all share (assay): universal protein binding microarray (PBM); transcription factors of Arabidopsis thaliana; high values mean tight binding
Common to all, as to conditions: protein: recombinant; tags: GST; chain copies: 2; dsDNA, one strand shown

In one test the target is T1, GST-ANAC092(1-176) (Arabidopsis thaliana, UniProt Q9FKA0 1-176).
T1 sequence: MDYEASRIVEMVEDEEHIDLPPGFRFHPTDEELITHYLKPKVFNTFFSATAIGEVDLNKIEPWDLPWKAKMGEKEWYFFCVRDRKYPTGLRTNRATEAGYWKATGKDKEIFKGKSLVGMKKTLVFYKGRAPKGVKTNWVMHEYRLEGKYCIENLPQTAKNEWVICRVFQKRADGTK
The gist of the method: (§1)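 Binding is expressed as the normalised enrichment score (E-score). Proteins carrying a GST tag, whether NAC-domain, full-length or DNA-binding-domain forms, were induced in cells, and zinc acetate was added for zinc-finger proteins. After purification on glutathione–Sepharose 4B and quantification by A280 or anti-GST western blot, each was applied in duplicate at 200 to 500 nM final to custom all-10-mer Agilent 4 × 180K arrays made double-stranded by primer extension. Gapped and ungapped 8-mers were scored.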

A further test concerns the target T2, GST-ANAC019 NAC domain (Arabidopsis thaliana, UniProt Q9C932 14-162).
T2 sequence: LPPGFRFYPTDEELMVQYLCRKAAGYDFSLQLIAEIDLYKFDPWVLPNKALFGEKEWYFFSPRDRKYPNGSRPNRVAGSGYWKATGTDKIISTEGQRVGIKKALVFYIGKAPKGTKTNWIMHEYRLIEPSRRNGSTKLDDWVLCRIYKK
The essentials: as §1

A further test has as its target T3, GST-ANAC055(1-171) (Arabidopsis thaliana, UniProt Q9LDY8 1-171).
T3 sequence: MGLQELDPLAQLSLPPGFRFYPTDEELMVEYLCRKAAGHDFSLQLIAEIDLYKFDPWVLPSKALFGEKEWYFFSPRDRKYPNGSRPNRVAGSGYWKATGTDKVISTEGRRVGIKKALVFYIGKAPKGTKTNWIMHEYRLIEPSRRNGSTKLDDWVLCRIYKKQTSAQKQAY
The gist of the method:
as §1

Another test deals with T4, GST-ATAF1 NAC domain (Arabidopsis thaliana, UniProt Q39013 7-158).
T4 sequence: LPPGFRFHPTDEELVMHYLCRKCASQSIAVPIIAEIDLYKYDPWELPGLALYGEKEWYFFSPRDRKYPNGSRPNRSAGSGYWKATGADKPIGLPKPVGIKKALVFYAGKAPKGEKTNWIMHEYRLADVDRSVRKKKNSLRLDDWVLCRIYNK
The gist of the method:
as §1

Test [1] deals with T5, GST-ANAC092(1-285) full length (Arabidopsis thaliana, UniProt Q9FKA0 1-285).
T5 sequence: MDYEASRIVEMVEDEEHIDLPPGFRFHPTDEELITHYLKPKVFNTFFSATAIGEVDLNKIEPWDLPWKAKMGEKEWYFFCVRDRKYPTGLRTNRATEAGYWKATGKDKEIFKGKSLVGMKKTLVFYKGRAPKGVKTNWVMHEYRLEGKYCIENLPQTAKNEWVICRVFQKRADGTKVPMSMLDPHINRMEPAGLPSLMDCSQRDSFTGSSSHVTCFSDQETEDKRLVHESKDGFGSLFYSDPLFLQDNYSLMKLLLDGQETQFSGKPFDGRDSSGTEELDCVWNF
The essentials:
as §1

The target in a further test is T6, GST-NAP(1-166) (Arabidopsis thaliana, UniProt O49255 1-166).
T6 sequence: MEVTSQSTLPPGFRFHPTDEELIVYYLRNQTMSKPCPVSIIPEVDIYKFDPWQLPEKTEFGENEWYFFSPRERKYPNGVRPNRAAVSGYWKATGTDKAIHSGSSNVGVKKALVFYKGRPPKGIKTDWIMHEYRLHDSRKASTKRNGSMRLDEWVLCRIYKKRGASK
The essentials: as §1

The target in the next test is T7, GST-NST2(1-184) (Arabidopsis thaliana, UniProt Q9M274 1-184).
T7 sequence: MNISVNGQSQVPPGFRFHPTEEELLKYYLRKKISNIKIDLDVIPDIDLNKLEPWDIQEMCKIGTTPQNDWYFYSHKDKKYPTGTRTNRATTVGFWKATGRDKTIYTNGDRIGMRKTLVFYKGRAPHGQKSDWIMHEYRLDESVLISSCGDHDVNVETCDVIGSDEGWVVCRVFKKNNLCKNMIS
The gist of the method: as §1

In a further test the target is T8, GST-SND1(1-203) (Arabidopsis thaliana, UniProt Q9LPI7 1-203).
T8 sequence: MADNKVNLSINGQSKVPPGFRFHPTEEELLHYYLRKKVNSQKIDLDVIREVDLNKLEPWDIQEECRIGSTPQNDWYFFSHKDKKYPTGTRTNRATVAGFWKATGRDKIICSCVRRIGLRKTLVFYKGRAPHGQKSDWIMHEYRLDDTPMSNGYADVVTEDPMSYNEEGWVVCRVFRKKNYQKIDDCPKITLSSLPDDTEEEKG
The gist of the method:
as §1

The target in a further test is T9, GST-VND3 NAC domain (Arabidopsis thaliana, UniProt Q9FH59 12-162).
T9 sequence: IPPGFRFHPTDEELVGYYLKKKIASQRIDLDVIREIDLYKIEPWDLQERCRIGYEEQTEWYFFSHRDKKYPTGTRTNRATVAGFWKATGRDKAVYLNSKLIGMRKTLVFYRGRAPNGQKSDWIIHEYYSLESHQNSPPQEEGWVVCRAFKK
The essentials:
as §1

Another test has as its target T10, GST-VND7 NAC domain (Arabidopsis thaliana, UniProt Q9C8W9 9-158).
T10 sequence: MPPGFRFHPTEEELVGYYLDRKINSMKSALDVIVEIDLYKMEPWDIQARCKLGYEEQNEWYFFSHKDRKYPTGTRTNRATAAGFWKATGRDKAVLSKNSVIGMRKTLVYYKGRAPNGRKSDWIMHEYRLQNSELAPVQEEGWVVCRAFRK
The gist of the method:
as §1

For the sequence TATACGCA, the binding signal came to 0.311 E-score with GST-ANAC092(1-176); 0.232 E-score with GST-ANAC019 NAC domain; 0.32 E-score in the test with GST-ANAC055(1-171); 0.231 E-score in the test with GST-ATAF1 NAC domain; 0.4 E-score in [1]; 0.25 E-score with GST-NAP(1-166). The binding signal was 0.243 E-score with GST-NST2(1-184), 0.298 E-score with GST-SND1(1-203), 0.29 E-score in the test with GST-VND3 NAC domain and 0.102 E-score with GST-VND7 NAC domain.

For the sequence ACGTTAAC, the binding signal was determined as 0.421 E-score in the test with GST-ANAC092(1-176); 0.257 E-score with GST-ANAC019 NAC domain; 0.228 E-score with GST-ANAC055(1-171); 0.227 E-score in the test with GST-ATAF1 NAC domain; 0.438 E-score in test [1]; 0.218 E-score in the test with GST-NAP(1-166). In addition, the binding signal with GST-NST2(1-184) was found to be 0.27 E-score; with GST-SND1(1-203) it was 0.412 E-score; with GST-VND3 NAC domain, 0.209 E-score; in the test with GST-VND7 NAC domain it was 0.207 E-score.

Regarding ATACGTTA, the binding signal was found to be 0.443 E-score with GST-ANAC092(1-176); 0.074 E-score with GST-ANAC019 NAC domain; 0.139 E-score with GST-ANAC055(1-171); 0.273 E-score with GST-ATAF1 NAC domain; 0.451 E-score in test [1]; 0.169 E-score with GST-NAP(1-166). Also, the binding signal is 0.214 E-score with GST-NST2(1-184), 0.433 E-score in the test with GST-SND1(1-203), 0.274 E-score with GST-VND3 NAC domain and 0.146 E-score with GST-VND7 NAC domain.

On to TGCACGCA, for which the binding signal with GST-ANAC092(1-176) came to 0.419 E-score; in the test with GST-ANAC019 NAC domain, 0.355 E-score; with GST-ANAC055(1-171), 0.255 E-score; in the test with GST-ATAF1 NAC domain, 0.128 E-score; in test [1] it was 0.458 E-score; with GST-NAP(1-166), 0.265 E-score. In addition, the binding signal with GST-NST2(1-184) was 0.211 E-score; with GST-SND1(1-203), 0.342 E-score; in the test with GST-VND3 NAC domain it was 0.289 E-score; with GST-VND7 NAC domain, 0.32 E-score.

Take CTACACGC: the binding signal with GST-ANAC092(1-176) came out at 0.361 E-score; with GST-ANAC019 NAC domain, 0.11 E-score; with GST-ANAC055(1-171), 0.0947 E-score; in the test with GST-ATAF1 NAC domain, 0.186 E-score; in [1], 0.425 E-score; with GST-NAP(1-166), 0.192 E-score. For the same sequence, the binding signal with GST-NST2(1-184) was 0.235 E-score; in the test with GST-SND1(1-203) it was 0.307 E-score; with GST-VND3 NAC domain it was 0.147 E-score; in the test with GST-VND7 NAC domain, 0.0812 E-score.

As for AGCGTGTC, the binding signal was found to be 0.398 E-score in the test with GST-ANAC092(1-176); 0.206 E-score with GST-ANAC019 NAC domain; 0.174 E-score with GST-ANAC055(1-171); 0.165 E-score with GST-ATAF1 NAC domain; 0.432 E-score in [1]; 0.0924 E-score in the test with GST-NAP(1-166). Moreover, the binding signal with GST-NST2(1-184) amounted to 0.107 E-score; with GST-SND1(1-203) it was 0.131 E-score; with GST-VND3 NAC domain it was 0.156 E-score; in the test with GST-VND7 NAC domain, 0.208 E-score.

Turning to AGTTACGC, the binding signal in the test with GST-ANAC092(1-176) was found to be 0.273 E-score; with GST-ANAC019 NAC domain it was 0.134 E-score; with GST-ANAC055(1-171), 0.0766 E-score; with GST-ATAF1 NAC domain, 0.124 E-score; in [1], 0.275 E-score; in the test with GST-NAP(1-166), 0.115 E-score. For the same sequence, the binding signal came to 0.245 E-score in the test with GST-NST2(1-184), 0.412 E-score with GST-SND1(1-203), 0.103 E-score in the test with GST-VND3 NAC domain and 0.0942 E-score with GST-VND7 NAC domain.

Consider AACGTACG, for which the binding signal was 0.297 E-score in the test with GST-ANAC092(1-176); 0.122 E-score with GST-ANAC019 NAC domain; 0.207 E-score in the test with GST-ANAC055(1-171); 0.326 E-score with GST-ATAF1 NAC domain; 0.403 E-score in test [1]; 0.212 E-score with GST-NAP(1-166). The binding signal came out at 0.184 E-score with GST-NST2(1-184), 0.326 E-score with GST-SND1(1-203), 0.308 E-score in the test with GST-VND3 NAC domain and 0.209 E-score with GST-VND7 NAC domain.
